Consider five compounds from the supplement of paper PMC7411054.

Holding throughout (settings): treatment time: 24 h
Assay [1] has as its system HepG2-GM130-SQSTM1. The assay can be described thus: lowest phenotypically active concentration; higher = less potent. The method, boiled down: (§1)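 The reporter lines, fifteen in total and built by gene editing in A549, HepG2 and WPMY1 cells, used BFP for segmentation alongside GFP and RFP/FusionRed markers. Each was treated at 0.3, 1, 3 or 9 µM for 24 h in four wells and then imaged live, with live-cell features normalised to solvent control wells. Deviation meant ≥3 of 4 wells beyond the 95th percentile of control Euclidean distances; reproducibility meant a median replicate Pearson correlation above the 95th percentile of non-replicates. Only conditions meeting both were scored as phenotypically active.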

In assay [2] the test system is HepG2-TUBA1B-RELA. The assay is described as above. The method, boiled down: as §1
The subject of assay [3] is WPMY1-GM130-SQSTM1. The assay is described as above. A digest of the protocol:
as §1

The subject of assay [4] is WPMY1-TP53BP1-CLTA. The description is as above. A digest of the protocol: as §1
The next assay relates to A549-CANX-COX4. In words: phenotypically active (imaging signature differs from DMSO and reproducible) at any of 0.3-9 uM (binary (1 = active, 0 = inactive)); higher = active. A digest of the protocol: as §1
In a further assay the test system is A549-TP53BP1-CLTA. Described as above. A digest of the protocol: as §1
Another assay relates to HepG2-ACTB-RAB5A. The assay is described as above. A digest of the protocol: as §1
The test system of another assay is HepG2-CANX-COX4. The description is as above. A digest of the protocol:
as §1

Assay [5] deals with HepG2-GM130-SQSTM1. The description is as above. A digest of the protocol:
as §1

A further assay has as its system HepG2-TP53BP1-CLTA. The description is as above. The method, boiled down:
as §1

In assay [6] the test system is HepG2-TUBA1B-RELA. The description is as above. The method, boiled down: as §1
Another assay concerns WPMY1-ACTB-RAB5A. The description is as above. A digest of the protocol:
as §1

The next assay relates to WPMY1-CANX-COX4. Described as above. A digest of the protocol: as §1
Assay [7] has as its system WPMY1-GM130-SQSTM1. The description is as above. The method, boiled down: as §1
Assay [8] has as its system WPMY1-TP53BP1-CLTA. The description is as above. A digest of the protocol:
as §1

The next assay concerns WPMY1-TUBA1B-RELA. The description is as above. A digest of the protocol:
as §1

For another assay, the system named is A549-ACTB-RAB5A. Described as above. The method, boiled down:
as §1

The test system of the next assay is A549-GM130-SQSTM1. The description is as above. The method, boiled down: as §1
Another assay has as its system A549-TUBA1B-RELA. The description is as above. A digest of the protocol:
as §1

Counter-ions that a name gives are not always drawn.

Turning to `C[C@@H]1C[C@@H]([C@H](O)CC2CC(=O)NC(=O)C2)C(=O)[C@@H](C)C1` [Cycloheximide], the “lowest phenotypically active concentration” value in the assay with HepG2-GM130-SQSTM1 [1], in the assay on HepG2-TUBA1B-RELA [2], in the assay with WPMY1-GM130-SQSTM1 [3] and in the assay with WPMY1-TP53BP1-CLTA [4] was at most 0.3 µM throughout. For the same compound, the phenotypically active with A549-CANX-COX4, in the assay on A549-TP53BP1-CLTA, in the assay with HepG2-ACTB-RAB5A, in the assay with HepG2-CANX-COX4, in the assay with HepG2-GM130-SQSTM1 [5] and with HepG2-TP53BP1-CLTA was 1 (active) each time. Also, the phenotypically active in the assay on HepG2-TUBA1B-RELA [6], with WPMY1-ACTB-RAB5A, in the assay on WPMY1-CANX-COX4, in the assay on WPMY1-GM130-SQSTM1 [7], in the assay on WPMY1-TP53BP1-CLTA [8] and in the assay on WPMY1-TUBA1B-RELA was 1 (active) each time.
Consider `c1ccc([C@@H]2C[C@H]2NC2CCNCC2)cc1` [GSK LSD 1 dihydrochloride], for which the “lowest phenotypically active concentration” value in the assay on WPMY1-GM130-SQSTM1 [3] stood at 9 µM. The phenotypically active in the assay with A549-ACTB-RAB5A, with A549-CANX-COX4, in the assay with A549-GM130-SQSTM1, in the assay with A549-TP53BP1-CLTA, in the assay with A549-TUBA1B-RELA and in the assay with HepG2-ACTB-RAB5A was 0 (inactive) each time. Also, the phenotypically active in the assay on HepG2-CANX-COX4, in the assay with HepG2-GM130-SQSTM1 [5], in the assay with HepG2-TP53BP1-CLTA, in the assay on HepG2-TUBA1B-RELA [6], in the assay with WPMY1-ACTB-RAB5A and in the assay on WPMY1-CANX-COX4 was 0 (inactive) each time. Moreover, the phenotypically active was 1 (active) in the assay with WPMY1-GM130-SQSTM1 [7], 0 (inactive) in the assay with WPMY1-TP53BP1-CLTA [8] and 0 (inactive) in the assay on WPMY1-TUBA1B-RELA.
`CCN(CC)CCN1C(=O)CN=C(c2ccccc2F)c2cc(Cl)ccc21` [flurazepam]: the phenotypically active with A549-ACTB-RAB5A, in the assay on A549-CANX-COX4, with A549-GM130-SQSTM1, in the assay with A549-TP53BP1-CLTA, in the assay with A549-TUBA1B-RELA and with HepG2-ACTB-RAB5A was 0 (inactive) throughout. For the same compound, the phenotypically active with HepG2-CANX-COX4 is 1 (active); with HepG2-GM130-SQSTM1 [5], 0 (inactive); with HepG2-TP53BP1-CLTA, 0 (inactive); in the assay on HepG2-TUBA1B-RELA [6], 0 (inactive); with WPMY1-ACTB-RAB5A, 0 (inactive); with WPMY1-CANX-COX4, 0 (inactive). Further, the phenotypically active in the assay with WPMY1-GM130-SQSTM1 [7], in the assay with WPMY1-TP53BP1-CLTA [8] and with WPMY1-TUBA1B-RELA was 0 (inactive) each time.
As to `CC(C)C[C@H]1C(=O)N2CCC[C@H]2[C@]2(O)O[C@](NC(=O)[C@@H]3C=C4c5cccc6[nH]c(Br)c(c56)C[C@H]4N(C)C3)(C(C)C)C(=O)N12` [bromocriptine], the “lowest phenotypically active concentration” value in the assay on HepG2-GM130-SQSTM1 [1], in the assay with HepG2-TUBA1B-RELA [2], in the assay with WPMY1-GM130-SQSTM1 [3] and in the assay on WPMY1-TP53BP1-CLTA [4] was 9 µM in each case. Moreover, the phenotypically active was 0 (inactive) with A549-CANX-COX4; 1 (active) in the assay on A549-TP53BP1-CLTA; 1 (active) with HepG2-ACTB-RAB5A; 1 (active) in the assay with HepG2-CANX-COX4; 1 (active) with HepG2-GM130-SQSTM1 [5]; 1 (active) in the assay with HepG2-TP53BP1-CLTA. For the same compound, the phenotypically active with HepG2-TUBA1B-RELA [6] is 1 (active); in the assay with WPMY1-ACTB-RAB5A, 0 (inactive); with WPMY1-CANX-COX4 it was 0 (inactive); with WPMY1-GM130-SQSTM1 [7] it was 1 (active); with WPMY1-TP53BP1-CLTA [8] it was 1 (active); with WPMY1-TUBA1B-RELA, 0 (inactive).
For the compound `N[C@@H]1C[C@H]1c1cc(F)cc(F)c1OCc1ccccc1`, the “lowest phenotypically active concentration” value with WPMY1-GM130-SQSTM1 [3] and with WPMY1-TP53BP1-CLTA [4] was 9 µM each time. In addition, the phenotypically active in the assay on A549-ACTB-RAB5A, in the assay on A549-CANX-COX4, with A549-GM130-SQSTM1, in the assay on A549-TP53BP1-CLTA, in the assay on A549-TUBA1B-RELA and with HepG2-ACTB-RAB5A was 0 (inactive) throughout. Besides, the phenotypically active with HepG2-CANX-COX4 was 0 (inactive); with HepG2-GM130-SQSTM1 [5], 0 (inactive); in the assay on HepG2-TP53BP1-CLTA, 0 (inactive); in the assay with HepG2-TUBA1B-RELA [6], 0 (inactive); with WPMY1-ACTB-RAB5A, 1 (active); in the assay on WPMY1-CANX-COX4 it was 0 (inactive). Besides, the phenotypically active is 1 (active) in the assay with WPMY1-GM130-SQSTM1 [7], 1 (active) with WPMY1-TP53BP1-CLTA [8] and 0 (inactive) in the assay on WPMY1-TUBA1B-RELA.
